Conditions in all cases: 20 µM
Test [1] has as its system Haemophilus parainfluenzae. Briefly: growth AUC normalised to DMSO control (fraction of control); higher = less growth inhibition, active = hit call of the paper. A digest of the protocol:
(§1)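 After two anaerobic passages, pathogens were added at a starting OD578 of 0.01 to pre-reduced mGAM plates holding compound at 20 μM with 1% DMSO; hemin and NAD were supplemented for Haemophilus parainfluenzae. Sealed with breathable membranes, plates were read at OD578 hourly for 24 h, in three biological replicates. The trapezoidal rule, applied up to the exponential-to-stationary transition, gave the growth-curve AUC, which was normalised to DMSO controls on the same plate.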

Test [2] has as its system Salmonella enterica typhimurium. The test is described as above. A digest of the protocol:
as §1

The next test relates to Shigella flexneri. The test is described as above. A digest of the protocol:
as §1

For the next test, the system named is Vibrio cholerae. Described as above. A digest of the protocol: as §1
For test [3], the system named is Yersinia pseudotuberculosis. The description is as above. A digest of the protocol:
as §1

The next test concerns P. vulgatus RND KO. Briefly: growth AUC normalised to DMSO control (median) (fraction of control); higher = less growth inhibition, active = hit call of the paper. A digest of the protocol:
(§2)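 In 96-well plates of mGAM seeded at OD578 0.01, strains that had been passaged twice overnight without oxygen were exposed to approved-drug library compounds at 20 μM with 1% DMSO. Hourly OD578 readings were taken for 24 h in an anaerobic incubator. The trapezoidal-rule area under the curve, with curves truncated at entry into stationary phase, was expressed relative to same-plate vehicle wells as the median of three biological replicates.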

The next test has as its system P. vulgatus WT. Described as above. A digest of the protocol:
as §2

The subject of test [4] is S. enterica typhimurium WT. The description is as above. A digest of the protocol:
as §2

Test [5] deals with S. enterica typhimurium tolC KO. The description is as above. A digest of the protocol: as §2

Here are results for five compounds from the supplement of paper PMC12350171.

A number with no mark means an inactive call.
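For growth AUC normalised to DMSO control (median) in this document: active when median AUC fell below 0.1.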

As for `C#C[C@]1(O)CC[C@H]2[C@@H]3CCC4=CC(=O)CC[C@]4(C)[C@H]3CC[C@@]21C` [Ethisterone], the “growth AUC normalised to DMSO control” value in test [1] was 1.02; in test [2], 1.01; in the test on Shigella flexneri, 1.02; in the test on Vibrio cholerae, 1.02; in [3], 1; in the test on P. vulgatus RND KO, 1.05. Further, the “growth AUC normalised to DMSO control” value with P. vulgatus WT was 1.04; in [4], 1.02; in [5], 0.998.

Consider `CC(=O)OCC1=C(C(=O)O)N2C(=O)[C@@H](N)[C@H]2SC1` [Cephalosporanic acid, 7-amino], for which the “growth AUC normalised to DMSO control” value was 0.942 in [1]; 0.999 in test [2]; 0.987 in the test with Shigella flexneri; 0.968 in the test on Vibrio cholerae; 0.99 in test [3]; 0.0227 (active) in the test on P. vulgatus RND KO. Also, the “growth AUC normalised to DMSO control” value in the test with P. vulgatus WT was 0.0158 (active); in test [4] it was 1; in test [5], 0.983.

With `CC(C)c1cccc(C(C)C)c1O` [Propofol], the “growth AUC normalised to DMSO control” value in [1] was 0.988; in test [2] it was 1.01; with Shigella flexneri, 1.01; with Vibrio cholerae, 1.01; in test [3], 0.985; in the test on P. vulgatus RND KO it was 1.05. The entries for the “growth AUC normalised to DMSO control” value (with P. vulgatus WT; in test [4]; in test [5]) were 1.05, 1.01 and 0.993, respectively.

Consider `O=C(NCNC(=O)NC1C(=O)NC(=O)N1CO)NC1C(=O)NC(=O)N1CO` (stereo not given) [Imidurea], for which the “growth AUC normalised to DMSO control” value in [1] is 0.992; in [2], 1; in the test on Shigella flexneri it was 0.995; in the test with Vibrio cholerae, 1.01; in test [3], 1; in the test on P. vulgatus RND KO, 0.991. Also, the figures for the “growth AUC normalised to DMSO control” value (in the test on P. vulgatus WT; in test [4]; in test [5]) were 1.01, 0.998 and 0.996, respectively.

Consider `Fc1ccc(C(OCCN2CCN(CCCc3ccccc3)CC2)c2ccc(F)cc2)cc1`, for which the “growth AUC normalised to DMSO control” value in test [1] was 0.991; in test [2], 1; in the test on Shigella flexneri it was 0.998; in the test on Vibrio cholerae, 0.944; in test [3] it was 0.995; in the test on P. vulgatus RND KO, 0.994. The entries for the “growth AUC normalised to DMSO control” value (with P. vulgatus WT; in test [4]; in test [5]) were 0.966, 0.999 and 0.914, respectively.
